Screens deposited in PubChem BioAssay by National Center for Advancing Translational Sciences (NCATS).
An excerpt weighted towards active compounds, which were near 6% of everything screened.
D1 ag – Allosteric Agonists of the Human D1 Dopamine Receptor: qHTS; HEK293 T-REx D1 cells, calcium flux, agonist mode; D(1A) dopamine receptor (Homo sapiens), P21728; 360,000 tested, 1% active; activation, % at 2 µM; in the data active = activation above about 30%; also: 0% is about no effect
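Agonism was scored from calcium flux recorded over 180 s (1 read/s) after pintool compound addition, following a 10-cycle baseline. Cells were inducible force-coupled HEK293 TREx D1, plated overnight at 30 C and loaded with no-wash calcium dye.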
D1 potentiator – Potentiators of Human D1 Dopamine Receptor: qHTS; HEK293 TREx D1 cells, calcium flux, dopamine EC20 potentiation; potentiation, % at 10 µM; 360,000 tested, 0.036% active; AID 504651, 2011; in the data active = potentiation above about 30%; also: 0% is about no effect
D1 antag – Antagonist of Human D 1 Dopamine Receptor: qHTS | 360,000 tested, 3.2% active | HEK293 TREx D1 cells, calcium flux, dopamine EC80; active compounds read low | activity change, negative = inhibition, % at 10 µM; in the data active = activity change below about -30%; also: % is scaled to controls: 0 for no effect and ±100 for the full control effect
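Cells carrying a force-coupled, tetracycline-inducible human D1 receptor report calcium flux. Each well gets a 10 s baseline, compound with 180 s monitoring, then an EC80 dopamine stimulus with a second 180 s kinetic read.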
DRD3 antagonist – qHTS of D3 Dopamine Receptor Antagonist: qHTS. D(3) dopamine receptor (Homo sapiens), P35462. D3R cells, DiscoveRx beta-arrestin luminescence, antagonist mode; active compounds read low. max response, negative = inhibition, %. 360,000 tested, 2.5% active. AID 652054, 2013; in the data active = max response below about -50%; inconclusive = no clear call, values can overlap the other calls; also: % is scaled to controls: 0 for no effect and ±100 for the full control effect
Target sequence (P35462 whole entry, looked up): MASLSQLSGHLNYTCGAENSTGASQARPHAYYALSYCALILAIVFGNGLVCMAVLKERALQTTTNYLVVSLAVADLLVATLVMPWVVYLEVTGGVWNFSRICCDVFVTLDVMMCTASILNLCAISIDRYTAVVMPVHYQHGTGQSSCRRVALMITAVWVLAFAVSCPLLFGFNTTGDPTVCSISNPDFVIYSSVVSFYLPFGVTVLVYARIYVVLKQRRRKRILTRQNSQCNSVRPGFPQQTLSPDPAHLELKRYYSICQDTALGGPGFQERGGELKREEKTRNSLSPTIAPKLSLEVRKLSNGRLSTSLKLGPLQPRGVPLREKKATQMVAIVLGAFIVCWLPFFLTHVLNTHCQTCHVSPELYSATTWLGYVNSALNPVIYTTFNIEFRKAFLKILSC
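Cells expressing the human receptor were seeded at 1500 cells/well, incubated overnight at 37 degrees C in 5% CO2, then exposed to library compounds with dopamine controls for 90 minutes at 37 degrees C before luminescent detection.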
DRD3 agonist – qHTS of D3 Dopamine Receptor Agonist: qHTS; D3R DiscoveRx beta-arrestin cells, luminescence, 90 min; max activation, %; D(3) dopamine receptor (Homo sapiens), P35462; 410,000 tested, 0.58% active; in the data active = max activation above about 30%; also: 0% is about no effect
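Cells at 1500/well, incubated overnight, then treated with pinned compounds (dopamine as control) for 90 min at 37 degrees C. DiscoveRx reagent added for 30 - 60 minutes at room temperature; luminescence read.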
Active calls of the source: *; ? = inconclusive; · = no result given; ! = a repeat was not active.

SMILES | D1 ag | D1 potentiator | D1 antag | DRD3 antagonist | DRD3 agonist
CC(=O)c1ccc(NC(=O)C2CCC(CNS(=O)(=O)c3cccs3)CC2)cc1 (centres undefined) | 13.5 | -3.2 | -20.5 | · | 4.5
COC(=O)[C@H](C(C)C)N(Cc1ccccc1)S(=O)(=O)CCN1CCCC1 | · | · | · | -59.5* | -38.7
O=C(CSc1nnc2sc3ccccc3n12)N1CCN(c2ccccc2)CC1 | -2.5 | -5.2 | -59.1* | 8.0 | -3.0
Cc1ccc(S(=O)(=O)N(CC(=O)NCc2cccs2)c2ccccc2)cc1 | -0.3 | 1.4 | -0.6 | -66.1* | -30.2
Cn1nnc2cc(C(=O)NCc3ccc4c(c3)OCO4)ccc21 | 2.0 | -1.6 | -1.3 | 9.7 | -0.9
N#Cc1ccc(OCC(=O)N2CCN(C(=O)c3ccco3)CC2)cc1 | 1.6 | 2.7 | -35.0* | 1.2 | 2.1
COc1ccccc1CNC(=O)CCC(=O)N1CCOc2ccc(Cl)cc21 | 1.5 | -1.5 | -9.5 | -25.5 | -12.3
Cc1ccc(S(=O)(=O)N[C@H](C(=O)OCC(=O)NC(=O)c2cccn2C)C(C)C)cc1 | · | · | · | 2.4 | 35.0*
Cc1cc(C(=O)CSc2nnc(N)s2)c(C)n1Cc1cccs1 | 8.8 | -7.0 | -38.7* | 15.6 | 1.7
OC(COc1c(Cl)cc(Cl)cc1Cl)CN1CCCCC1 (centres undefined) | 3.6 | -1.5 | 6.4 | -63.0* | -22.4
CCOc1ccc(CC(=O)NC2CC(=O)N(c3cccc(F)c3)C2)cc1 (centres undefined) | -4.1 | 3.4 | · | · | 5.5
O=C(Cc1ccc(Cl)cc1)NNC(=S)NC(=O)c1cccs1 | 47.4* | -5.2 | 4.4 | 7.2 | 6.0
COc1ccc(C2CC(=O)c3cnc(NC(=O)c4ccccc4)nc3C2)cc1OC (centres undefined) | -2.6 | -7.7 | -8.7 | 0.4 | -1.5
COc1ccc(NC(=O)COC(=O)Cc2ccc(-c3ccccc3)cc2)c(OC)c1 | 2.5 | 0.8 | 5.4 | 0.6 | 5.7
COc1ccc(CNC(=O)c2nc(S(=O)(=O)Cc3ccccc3)ncc2Cl)cc1 | 5.5 | -5.6 | -36.6*! | -97.1* | -5.2
COc1ccccc1N(C)S(=O)(=O)c1ccc(Cl)c(C(=O)NNC(=O)c2ccccc2O)c1 | -0.5 | 0.4 | 7.8 | 12.2 | 18.3
COc1ccccc1-c1nnc(SCC(=O)c2ccc(F)cc2)n1-c1ccccc1 | 3.0 | -1.5 | -2.3 | · | 7.1
CCC1CCc2sc(C(=O)NCc3ccccn3)cc2C1 (centres undefined) | -0.5 | -7.8 | 0.7 | -8.1 | -0.6
O=[N+]([O-])c1ccc(N=Nc2c(Cl)cc(O)cc2Cl)cc1 | 21.2 | -12.8 | -46.3* | -12.6 | -0.9
Cc1cc(C)c2cc(N)c(Cl)nc2n1 | · | · | · | -21.3 | -9.9
COc1cccc(N=Cc2c[nH][nH]c2=O)c1 | 0.6 | -4.1 | -30.7* | 17.0 | 1.9
COc1ccc(NC(=O)Cn2nc(C)c3c(C)n(-c4ccccc4)nc3c2=O)cc1OC | 0.6 | -2.8 | -19.5 | · | 6.1
O=C1NC(=S)SC1=Cc1cccs1 | · | · | · | ? | -8.6
CCOc1ccccc1CN1CCc2nc(N3CCN(c4ccccc4F)CC3)ncc2C1 | 0.4 | 0.6 | 8.2 | · | -17.4
Cc1ccc(S(=O)(=O)N2CCOCC2)cc1NC(=O)c1cc([N+](=O)[O-])ccc1N1CCOCC1 | -1.6 | -0.3 | -68.6* | -13.7 | 4.1
SMILES | D1 ag | D1 potentiator | D1 antag | DRD3 antagonist | DRD3 agonist
COc1ccccc1CNC(=O)CCCCn1c(=O)c2ccccc2n(Cc2ccccc2F)c1=O | -0.5 | 1.6 | -3.2 | · | -3.5
O=S(=O)(c1ccc(Cl)cc1)N1CCN(c2nc(-c3cccc(Br)c3)nc3ccccc23)CC1 | 1.2 | 4.2 | -12.8 | · | ·
O=C1C(Cl)=C(Nc2ccc3cn[nH]c3c2)C(=O)c2ccccc21 | 10.4 | -9.3 | -74.5* | -119.7* | -10.9
COc1ccc(CN2CCC(C)CC2)cc1OCc1ccccc1 | 5.8 | -7.4 | -13.6 | -89.2* | -25.3
CC(=O)CSc1nc2ccccc2o1 | 0.4 | -7.7 | 11.0 | -15.1 | -4.5
Cc1onc(-c2ccccc2)c1C(=O)Nc1nc(-c2ccccc2)cs1 | 4.1 | -11.5 | -5.3 | -55.9* | 6.4
CC(C)Nc1nc2c(S(=O)(=O)c3cccc(Cl)c3)nnn2c2ccsc12 | 2.2 | -8.0 | -56.9* | · | -12.7
Cc1ccc(-n2ncc(C(=O)Nc3ccc4c(c3)OCO4)c2C2CCN(C(=O)OC(C)(C)C)CC2)c(C)c1 | 0.0 | -3.4 | -19.9 | · | 1.5
CC(=O)Nc1ccc(NC(=O)C(NC(=O)c2ccc(Cl)cc2)C(C)C)cc1 (centres undefined) | · | · | · | -15.4 | 2.0
CC(C)(C)NC(=O)Cn1nnc(-c2ccc(Cl)cc2)n1 | 1.6 | -3.8 | 10.9 | 7.8 | 2.6
CCOc1ccc(NC(=O)CCN2CCN(c3ccccc3F)CC2)cc1 | 1.2 | -9.4 | -16.0 | ? | 12.5
O=C(Nc1ccc2c(c1)OCCO2)C(c1cc2ccccc2o1)N1CCN(c2ccc(F)cc2)CC1 (centres undefined) | · | · | · | 0.0 | -7.3
Cc1ccc(Sc2ccc(N3CCCC(C(=O)Nc4ccc(F)c(Cl)c4)C3)nn2)cc1 (centres undefined) | 1.0 | 1.7 | 2.5 | · | -3.3
CCC(=O)N1CCc2cc(S(=O)(=O)NCCN3CCC(C)CC3)ccc21 | 1.6 | 13.2 | -0.1 | -90.0* | 1.0
COCCC(=O)N1CCCC(CCC(=O)NCc2ccc(F)c(F)c2)C1 (centres undefined) | -0.1 | -1.1 | -2.1 | -20.7 | -10.3
Cc1[nH]c2c(C)cccc2c1CCNC(=O)c1ccc2c(c1[N+](=O)[O-])C(=O)c1ccccc1C2=O | 1.1 | 0.8 | 18.9 | -56.2* | 0.4
COc1cc(C(CC(=O)Nc2cccc(C(C)=O)c2)N2Cc3ccccc3C2=O)cc(OC)c1OC (centres undefined) | -0.8 | -0.8 | 13.6 | · | -4.5
COCc1cc(C)nc(SCC(=O)N2CCC(C)CC2)c1C#N | 5.8 | -0.3 | -56.8* | -12.2 | -6.3
NC(=O)CC(NC(=O)c1ccccc1)c1ccc(NCC2CC2)c([N+](=O)[O-])c1 (centres undefined) | 0.9 | -5.8 | -44.5* | 8.4 | -5.4
Cc1ccccc1NC(=O)c1cc(S(=O)(=O)c2ccccc2)ccc1Cl | -0.1 | -14.7 | -20.4 | -51.7* | -7.9
O=C(CCC(=O)c1ccc(F)cc1)NCC1(N2CCCCC2)CCCCC1 | 0.7 | -0.3 | -5.0 | -88.5* | -11.5
CCC(=O)N1CCc2cc(S(=O)(=O)NCCC(=O)Nc3ccc(OC)c(OC)c3)ccc21 | 1.8 | 3.0 | -40.2* | · | 1.0
